Results filed as inconclusive are left out. Activity calls are given as the source filed them. Unless noted, calls follow the shape of the dose curve; as a rule, active = well fitted curve in the direction sought with a large enough effect; inconclusive = small, poorly fitted or top-dose-only effect, or another doubt; inactive = no such curve, though single readings can be large; an effect the other way counts as inactive or inconclusive.

The nature of assay [1]: qHTS assay for measurement of the activity of small molecule inhibitors on Zika virus induced Caspase-3 activity in human iPSC derived neural progenitor cells (hNPCs) (AID 1224857). Also: nearly all actives have a fitted effect of over 65% in size. In a few lines:
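Zika virus (2 FFU/cell) infection of human iPSC-derived NPCs, 6 h, following 1 h compound preincubation. Read-out: Caspase-Glo 3/7 luminescence.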
(In general: Quantitative high-throughput screening tests each substance at several concentrations.)

Assay [2] in a line: qHTS assay for measurement of the activity of small molecule inhibitors on Zika virus induced Caspase-3 activity in human astrocytoma cells (AID 1224859). In a few lines: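 Caspase activation in ZIKV-infected SNB-19 cells (2 FFU/cell, 6 h) measured by Caspase-Glo 3/7 luminescence after 30 min RT; compound pre-incubated 1 h; normalised to uninfected and infected controls.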
The nature of assay [3]: Natriuretic polypeptide receptor (hNpr1) antagonism - Pilot counterscreen GloSensor control cell line (AID 1347045; calls by dose curve; also: series mostly up to about 38 µM). In a few lines: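 HEK293 cGMP-sensor cells; 2% GloSensor reagent 2 h RT; LOPAC compounds in 1:5 titrations 30-50 min; 50 uM SNP 20 min; luminescence pre-read and post-read.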
On the technique in general: The purpose of a counterscreen is to sort out artefacts and off-target activity.

For assay [4], the target named is Atrial natriuretic peptide receptor 1 (Homo sapiens) (UniProt P16066). In words: Natriuretic polypeptide receptor (hNpr1) antagonism - Pilot screen (AID 1347049; calls by dose curve;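 also: agonist-evoked cGMP luminescence read 20 min after hNppA addition; series mostly up to about 58 µM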). In a few lines: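 cGMP-sensor HEK293/hNpr1 cells, 1500/well, plated overnight at 37C. 2% GloSensor reagent, 2 h RT. Compound (23 nL pin transfer) 30 min RT, baseline luminescence pre-read. 0.1 nM hNppA, 20 min RT, post-read.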
Atrial natriuretic peptide receptor 1 (Homo sapiens), sequence (P16066 whole entry, looked up): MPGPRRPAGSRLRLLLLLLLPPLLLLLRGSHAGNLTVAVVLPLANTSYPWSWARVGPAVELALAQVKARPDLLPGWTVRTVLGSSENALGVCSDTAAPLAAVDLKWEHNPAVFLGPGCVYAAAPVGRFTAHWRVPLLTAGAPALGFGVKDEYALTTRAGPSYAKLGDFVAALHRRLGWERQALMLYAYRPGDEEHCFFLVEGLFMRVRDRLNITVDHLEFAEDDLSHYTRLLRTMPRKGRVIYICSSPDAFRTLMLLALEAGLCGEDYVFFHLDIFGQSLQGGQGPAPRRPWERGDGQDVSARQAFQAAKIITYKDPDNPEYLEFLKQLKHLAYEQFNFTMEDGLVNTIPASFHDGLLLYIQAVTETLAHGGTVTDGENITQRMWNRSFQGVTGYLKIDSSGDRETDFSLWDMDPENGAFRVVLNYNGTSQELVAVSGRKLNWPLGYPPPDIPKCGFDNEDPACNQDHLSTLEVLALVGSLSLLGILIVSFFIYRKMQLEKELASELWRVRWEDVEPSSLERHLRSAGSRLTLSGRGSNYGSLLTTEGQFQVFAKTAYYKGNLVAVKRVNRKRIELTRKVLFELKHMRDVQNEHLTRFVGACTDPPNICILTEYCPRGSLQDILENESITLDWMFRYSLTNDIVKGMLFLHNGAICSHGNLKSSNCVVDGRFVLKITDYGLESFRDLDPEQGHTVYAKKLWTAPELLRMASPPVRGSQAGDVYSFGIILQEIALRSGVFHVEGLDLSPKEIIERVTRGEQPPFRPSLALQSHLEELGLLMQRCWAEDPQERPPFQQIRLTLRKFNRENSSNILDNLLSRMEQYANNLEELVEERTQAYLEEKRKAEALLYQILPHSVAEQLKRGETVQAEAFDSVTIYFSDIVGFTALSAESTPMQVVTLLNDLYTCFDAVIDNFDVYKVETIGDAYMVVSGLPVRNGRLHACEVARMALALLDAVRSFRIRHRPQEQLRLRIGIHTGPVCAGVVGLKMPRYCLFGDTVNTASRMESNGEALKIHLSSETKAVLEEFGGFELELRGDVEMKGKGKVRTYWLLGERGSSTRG

The target in assay [5] is Atrial natriuretic peptide receptor 2 (Homo sapiens) (UniProt P20594). In words: Natriuretic polypeptide receptor (hNpr2) antagonism - Pilot subtype selectivity assay (AID 1347050; calls by dose curve). An outline of the steps:
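Luminescence from a genetically encoded cGMP luciferase biosensor in hNpr2-expressing HEK293 cells is read before and 20 min after adding 1 nM hNppC. Test compounds, in interplate 1:5 titrations, are added 30-50 min ahead of the agonist.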

Assay [6] is described as follows: NS1 protein of Zika virus - qHTS assay to identify small molecule inhibitors in human HEK 293 cells (AID 1347053). Also: series mostly up to about 46 µM; nearly all actives have a fitted effect of over 55% in size. An outline of the steps:
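TR-FRET signal from two anti-ZIKV NS1 antibodies quantified NS1 in HEK 293 cells 24 h after MR766 infection at MOI = 0.5; compounds were added 1 h before virus. Uninfected cells and infected cells defined the NS1 normalization range.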

The target of assay [7] is T1, Tyrosine-protein phosphatase non-receptor type substrate 1 (Homo sapiens) + Leukocyte surface antigen CD47 (Homo sapiens) (UniProt P78324+Q08722). In words: CD47-SIRPalpha protein protein interaction - LANCE assay qHTS validation (AID 1347057; active = well fitted curve in the direction sought with a large enough effect in the signal ratio, with a control signal flat, not every such curve was filed as active; the % refers to the signal ratio; also: series mostly up to about 38 µM). In a few lines: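 Inhibition of soluble CD47/SIRPalpha ectodomain association by titrated compounds, measured as 665/615 nm time-resolved FRET ratio after sequential 30 min room-temperature incubations.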
T1 sequence (P78324 whole entry, looked up, the tested form may be a part): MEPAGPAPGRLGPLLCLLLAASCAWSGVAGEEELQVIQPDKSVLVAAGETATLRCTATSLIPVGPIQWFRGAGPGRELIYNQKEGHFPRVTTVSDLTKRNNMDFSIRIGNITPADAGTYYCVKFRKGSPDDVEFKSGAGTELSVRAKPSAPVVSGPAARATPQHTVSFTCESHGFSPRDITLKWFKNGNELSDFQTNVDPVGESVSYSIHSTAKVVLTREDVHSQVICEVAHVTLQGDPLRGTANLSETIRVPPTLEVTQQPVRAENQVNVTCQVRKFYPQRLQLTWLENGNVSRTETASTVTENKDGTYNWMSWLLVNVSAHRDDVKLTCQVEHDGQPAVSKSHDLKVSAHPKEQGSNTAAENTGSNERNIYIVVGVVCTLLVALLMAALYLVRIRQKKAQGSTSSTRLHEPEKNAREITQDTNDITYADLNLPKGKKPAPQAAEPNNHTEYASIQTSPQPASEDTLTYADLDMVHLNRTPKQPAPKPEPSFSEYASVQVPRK
T1 sequence (Q08722 whole entry, looked up, the tested form may be a part): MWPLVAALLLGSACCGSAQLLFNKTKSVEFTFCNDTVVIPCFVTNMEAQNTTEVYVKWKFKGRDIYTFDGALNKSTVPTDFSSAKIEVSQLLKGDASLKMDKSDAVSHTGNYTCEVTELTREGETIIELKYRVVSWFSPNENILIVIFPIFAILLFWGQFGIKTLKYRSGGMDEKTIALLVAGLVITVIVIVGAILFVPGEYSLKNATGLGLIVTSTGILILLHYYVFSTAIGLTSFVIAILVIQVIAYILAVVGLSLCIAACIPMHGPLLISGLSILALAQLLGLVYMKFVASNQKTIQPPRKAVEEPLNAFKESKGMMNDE
Background: Time-resolved FRET reads energy transfer from a long-lived donor to a nearby acceptor.

Assay [8] has as its target T1, Tyrosine-protein phosphatase non-receptor type substrate 1 (Homo sapiens) + Leukocyte surface antigen CD47 (Homo sapiens). In words: CD47-SIRPalpha protein protein interaction - HTRF assay qHTS validation (AID 1347058; active = well fitted curve in the direction sought with a large enough effect in the signal ratio, not every such curve was filed as active; the % refers to the signal ratio; also: series mostly up to about 38 µM). In a few lines:
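Soluble extracellular domains (6His-CD47, Avi-tag-biotinylated SIRPalpha) in PBS pH 7.4 with 0.05% IGEPAL CA-630. Compounds were preincubated 30 min at RT with CD47 and anti-His-Eu, then SIRPalpha and SAV-XL665 were added. TR-FRET 665/615 ratio.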

For assay [9] the target is unchanged. In words: CD47-SIRPalpha protein protein interaction - Alpha assay qHTS validation (AID 1347059).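 Also: bead proximity luminescence from CD47 binding SIRPalpha after compound preincubation with SIRPalpha.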 In a few lines:
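SIRPalpha-biotin 25 nM + cpd, 30 min RT, dark; add CD47-His 12.5 nM, 30 min; add Ni-NTA/SAV beads 10 ug/mL, 30 min; AlphaScreen. Buffer PBS pH 7.4 + 0.05% IGEPAL CA-630. Non-biotinylated SIRPalpha as control inhibitor.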

For assay [10], the target named is Parathyroid hormone/parathyroid hormone-related peptide receptor (Homo sapiens) (UniProt Q03431). In words: qHTS for PTHR1 Agonists: Optimization Screen against the NCGC LOPAC library (AID 1347079).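 Also: GloSensor cAMP luminescence in HEK-293 GP2 cells expressing human PTHR1 with IBMX.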 Also: potency is read from the fitted curve at half-maximal effect. In a few lines: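 Signal increase flags agonism. GP2 cells, derived from HEK-293, express human PTHR1 and a GloSensor cAMP construct.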
Parathyroid hormone/parathyroid hormone-related peptide receptor (Homo sapiens), sequence (Q03431 whole entry, looked up): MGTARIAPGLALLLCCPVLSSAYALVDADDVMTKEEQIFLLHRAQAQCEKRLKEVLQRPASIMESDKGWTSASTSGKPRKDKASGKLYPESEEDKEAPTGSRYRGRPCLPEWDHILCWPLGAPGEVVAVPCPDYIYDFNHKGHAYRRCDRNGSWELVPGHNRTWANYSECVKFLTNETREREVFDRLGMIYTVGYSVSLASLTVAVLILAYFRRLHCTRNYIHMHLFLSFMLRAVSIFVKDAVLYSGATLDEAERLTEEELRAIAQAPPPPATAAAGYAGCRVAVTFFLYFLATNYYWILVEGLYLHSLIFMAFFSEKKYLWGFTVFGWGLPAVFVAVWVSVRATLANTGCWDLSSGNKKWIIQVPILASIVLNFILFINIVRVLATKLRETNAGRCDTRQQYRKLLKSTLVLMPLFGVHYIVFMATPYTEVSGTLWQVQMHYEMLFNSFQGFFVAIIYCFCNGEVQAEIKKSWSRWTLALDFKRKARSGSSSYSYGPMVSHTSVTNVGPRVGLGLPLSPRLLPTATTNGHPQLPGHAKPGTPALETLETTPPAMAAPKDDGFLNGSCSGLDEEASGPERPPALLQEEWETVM
Assay [11] deals with N-terminal Xaa-Pro-Lys N-methyltransferase 1 (Homo sapiens) (UniProt Q9BV86). In words: qHTS Assay for Inhibitors of N-terminal methyltransferase 1 (NTMT1): LOPAC validation of the NTMT1 SAHH-coupled ThioGlo3 Assay (AID 1347143).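 Also: SAH from peptide methylation measured as thiol fluorescence via SAHH coupling and ThioGlo3; nearly all actives have a fitted effect of over 70% in size.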 Also: potency is read from the fitted curve at half-maximal effect. An outline of the steps:
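Steps: dispense 125nM NTMT1; pin-transfer test compounds at several concentrations, with 1uM RCC1-6 peptide as control; incubate 1 min; start with reagent holding 100uM SAM, 10uM SAHH, 15uM ThioGlo3; read at 0 and 30 min.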

In assay [12] the test system is Zika virus NS2B-NS3 protease (unlinked). In words: Optimization of GU AMC qHTS for Zika virus inhibitors: Unlinked NS2B-NS3 protease assay (AID 1347151). Also: nearly all actives have a fitted effect of over 80% in size. Also: potency is read from the fitted curve at half-maximal effect. In a few lines: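 Unlinked protease (25 nM final); buffer 10 mM Tris-HCl pH 8.0 + 0.01% Tween 20; AMC substrate; 15 min RT, dark; Δfluorescence normalized to no-inhibitor/no-enzyme controls; 4-parameter Hill fit.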

Atrial natriuretic peptide receptor 2 (Homo sapiens), sequence (P20594 whole entry, looked up): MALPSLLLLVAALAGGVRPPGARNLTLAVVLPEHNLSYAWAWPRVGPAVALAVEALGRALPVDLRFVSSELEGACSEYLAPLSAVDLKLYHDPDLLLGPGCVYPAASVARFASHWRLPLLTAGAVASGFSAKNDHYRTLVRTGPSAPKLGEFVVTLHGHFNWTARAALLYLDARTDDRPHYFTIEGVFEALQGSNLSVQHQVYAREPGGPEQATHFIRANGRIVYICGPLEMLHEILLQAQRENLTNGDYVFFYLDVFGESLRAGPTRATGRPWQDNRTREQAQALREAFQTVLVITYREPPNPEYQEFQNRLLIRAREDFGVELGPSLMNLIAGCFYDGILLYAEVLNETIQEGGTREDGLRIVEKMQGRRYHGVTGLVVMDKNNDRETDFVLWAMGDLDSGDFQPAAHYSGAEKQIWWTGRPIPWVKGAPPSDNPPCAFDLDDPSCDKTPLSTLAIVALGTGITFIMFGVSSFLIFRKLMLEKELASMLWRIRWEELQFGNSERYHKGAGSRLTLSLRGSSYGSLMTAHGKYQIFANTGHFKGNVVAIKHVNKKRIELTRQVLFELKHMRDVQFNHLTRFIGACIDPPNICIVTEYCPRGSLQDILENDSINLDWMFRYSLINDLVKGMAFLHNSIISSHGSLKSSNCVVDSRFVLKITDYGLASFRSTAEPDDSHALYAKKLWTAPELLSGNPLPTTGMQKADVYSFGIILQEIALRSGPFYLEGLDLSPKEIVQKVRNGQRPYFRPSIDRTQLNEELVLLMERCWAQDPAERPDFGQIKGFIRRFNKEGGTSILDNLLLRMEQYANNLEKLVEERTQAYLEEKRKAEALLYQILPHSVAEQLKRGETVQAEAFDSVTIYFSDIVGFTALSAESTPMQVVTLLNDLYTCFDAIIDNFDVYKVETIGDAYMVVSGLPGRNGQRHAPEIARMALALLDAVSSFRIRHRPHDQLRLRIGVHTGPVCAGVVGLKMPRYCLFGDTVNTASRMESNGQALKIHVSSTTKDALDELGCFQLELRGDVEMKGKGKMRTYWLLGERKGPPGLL
N-terminal Xaa-Pro-Lys N-methyltransferase 1 (Homo sapiens), sequence (Q9BV86 whole entry, looked up): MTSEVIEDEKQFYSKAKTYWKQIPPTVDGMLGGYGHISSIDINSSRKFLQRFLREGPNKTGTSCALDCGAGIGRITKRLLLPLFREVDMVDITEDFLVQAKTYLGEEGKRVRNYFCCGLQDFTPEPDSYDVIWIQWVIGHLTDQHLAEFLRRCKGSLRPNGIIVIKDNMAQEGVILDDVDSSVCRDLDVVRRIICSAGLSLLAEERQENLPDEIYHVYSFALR

As for `N[C@H]1CONC1=O`, the Potency entry in [1], in [2], in [3], in assay [4], in assay [5] and in assay [6] was “inactive” throughout. Also, the Potency entry in assay [7], in assay [9], in assay [10], in assay [11] and in assay [12] was “inactive” throughout. Moreover, the result in assay [8] was inactive.
Turning to `N[C@@H](CS(=O)O)C(=O)O`, the Potency result in assay [1], in assay [2], in [3], in assay [4], in assay [5] and in assay [6] was “inactive” throughout. Further, the Potency result in assay [7], in assay [9], in assay [10], in assay [11] and in [12] was “inactive” in each case. In addition, the result in [8] was inactive.
As to `C[N+](C)(C)CC=O`, the Potency result in assay [1], in assay [2], in assay [3], in [4], in assay [5] and in assay [6] was “inactive” each time. In addition, the Potency entry in [7], in assay [9], in [10], in assay [11] and in [12] was “inactive” in each case. Further, the outcome in assay [8] was inactive.
Take `COc1ccc(CCN(C)CCc2ccc(OC)c(OC)c2)cc1OC`: the Potency entry in assay [1], in assay [2], in assay [3], in [4], in assay [5] and in assay [6] was “inactive” throughout. Besides, the Potency entry in [7], in assay [9], in [10], in assay [11] and in assay [12] was “inactive” in each case. In addition, the result in assay [8] was inactive.
Turning to `C=CC1(C)CC(=O)C2(O)C(C)(O1)C(OC(C)=O)C(O)C1C(C)(C)CCC(O)C12C` (stereo not given), the Potency result in [1], in assay [2], in assay [3], in assay [4], in assay [5] and in [6] was “inactive” each time. For the same compound, the Potency result in assay [7], in assay [9], in assay [11] and in assay [12] was “inactive” each time. For the same compound, the outcome in [8] was inactive. Also, the Potency in [10] was 21.2 µM (active).
Turning to `c1ccc2c(c1)CC(N1CCN(c3cccc4c3OCCO4)CC1)C2`, the Potency result in assay [1], in assay [2], in assay [3], in [4], in assay [5] and in assay [6] was “inactive” in each case. Moreover, the Potency entry in [7], in assay [9], in [10], in [11] and in assay [12] was “inactive” in each case. Moreover, the outcome in assay [8] was inactive.
For `CCCCCCCCCC[Si](C)(C)CCC(=O)NC(Cc1ccc(C)cc1)c1ccccc1` (stereo not given), the Potency result in [1], in assay [2], in assay [3], in assay [4], in assay [5] and in assay [6] was “inactive” in each case. The Potency entry in assay [7], in assay [9], in [10], in assay [11] and in [12] was “inactive” in each case. The outcome in assay [8] was inactive.
For `CCN(CC)CCCCCCCCOC(=O)c1cc(OC)c(OC)c(OC)c1`, the Potency entry in assay [1], in assay [2], in assay [3], in [4], in [5] and in [6] was “inactive” in each case. Also, the Potency entry in [7], in assay [9], in [10] and in assay [12] was “inactive” throughout. For the same compound, the result in [8] was inactive.
With `C[C@](Cc1ccc(O)c(O)c1)(NN)C(=O)O`, the Potency result in assay [1], in [2], in assay [3], in assay [4], in [5] and in [6] was “inactive” throughout. Also, the Potency entry in [7], in [9], in assay [10] and in assay [12] was “inactive” throughout. The outcome in assay [8] was inactive. The Potency in assay [11] was 39.8 µM (active).
As for `O=c1ccc2c(OCCCCc3ccccc3)c3ccoc3cc2o1`, the Potency result in assay [1], in assay [2], in assay [3], in assay [4], in assay [5] and in assay [6] was “inactive” throughout. Besides, the Potency entry in [7], in assay [9] and in assay [10] was “inactive” each time. Also, the outcome in assay [8] was inactive. In addition, the Potency in assay [12] was 26.7 µM (active).
`O=C(c1ccc2c(c1)OCCO2)N1CCCCC1`: the Potency result in assay [1], in [2], in assay [3], in [4], in [5] and in [6] was “inactive” throughout. In addition, the Potency entry in assay [7], in [9], in assay [10], in assay [11] and in assay [12] was “inactive” throughout. Moreover, the result in [8] was inactive.

Source of the values: PubChem BioAssay (NCATS).
